The assay in a line: yeast V-ATPase proton pumping modulators, confirmation, S. cerevisiae, pH-sensitive GFP, second cherry-pick (AID 602197).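 Note: plate controls were vehicle wells for no effect and positive control wells for full effect.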 The following applies: S. cerevisiae pHLuorin cytosolic pH, V-ATPase proton transport; at 10 µM; active compounds read high.

This is one part of the list. Unmarked numbers belong to inactive results. Cut-off read from the data, not from the text of the source: active = response above about 24%; inactive = the rest.

In the case of `Cc1ccccc1N1C(=O)NC(=O)/C(=C\c2cc(C)n(C)c2C)C1=O`, the response was 1.24%.

On to `CC(=O)Nc1ccc(C(=O)C(Cc2ccccc2)N(C)C)cc1` (configuration not stated), for which the response was 2.66%.

(Values after PubChem BioAssay AID602197 (NMMLSC, 2012).)
